Only some compounds are listed: those with a hit (about 5.6% of all), similar ones and a draw of the others.
PHOSPHO1 inh: PHOSPHO1 (human) inhibition; Q8TCT1; recombinant PHOSPHO1, absorbance phosphatase assay; inhibition, % at 13.3 µM; actives 1.1% (n = 290,000); AID 1565; in the data active = inhibition above about 60%
Target sequence (Q8TCT1 whole entry, looked up): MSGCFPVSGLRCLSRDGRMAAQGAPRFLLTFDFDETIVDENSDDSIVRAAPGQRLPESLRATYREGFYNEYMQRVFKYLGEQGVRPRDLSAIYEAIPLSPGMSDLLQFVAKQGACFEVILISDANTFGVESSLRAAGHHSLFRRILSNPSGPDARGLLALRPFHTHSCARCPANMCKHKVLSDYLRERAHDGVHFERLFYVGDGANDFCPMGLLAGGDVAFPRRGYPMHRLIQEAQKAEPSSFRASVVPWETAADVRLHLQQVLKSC
M18AAP inhibitor: PfM18AAP enzyme inhibition | recombinant PfM18AAP, H-Glu-NHMec fluorogenic cleavage | actives 1.2% (n = 290,000) | inhibition, % at 7.35 µM;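 active = inhibition above the campaign mean inhibition over all tested compounds plus 3 SD, cut at about 28% in these data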;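 also: 0% = plate median of test compound wells and 100% = 2 mM ZnCl2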
PfGluPho inh: PfG6PD (Plasmodium falciparum) enzyme inhibition | PfGluPho enzyme, NADPH resazurin-diaphorase fluorescence | inhibition, % at 20 µM | actives 0.78% (n = 350,000);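 active = inhibition reaching at least a set limit at 20 µM in the primary screen, cut at about 59% in these data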;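 also: 0% = DMSO wells with substrate and 100% = DMSO wells lacking glucose-6-phosphate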
ALR H2O2 inh: blocks human ALR sulfhydryl oxidase activity; P55789; purified ALR, DTT oxidation, H2O2 HRP-luminol luminescence; inhibition, % (no concentration beside the values); actives 3.8% (n = 290,000);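 active = mean replicate inhibition above about 79%, with every replicate also reaching it, limit read from the data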
H9c2 protect: protects H9c2 cardiomyocytes from peroxide injury; protection from H2O2 cell death, % at 20 µM; actives 0.63% (n = 360,000); H2O2 injury protection, ATPLite, 2 h;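 active = compounds giving at least 50% protection of heart cells from peroxide-induced death in the single-dose screen, raw or plate-pattern-corrected value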;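 also: 0% = DMSO wells with peroxide and 100% = DMSO wells without peroxide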
* hit, by the source's call; ? = inconclusive; / = not tested or not shown.

SMILES	PHOSPHO1 inh	M18AAP inhibitor	PfGluPho inh	ALR H2O2 inh	H9c2 protect
COc1cc2c(C(=O)NCc3ccccn3)cn(CC(C)C)c(=O)c2cc1OC	-1	0	-3	2	54*
O=Cc1ccc(O)cc1O	8	8	6	-18	4
Cc1ccc(S(=O)(=O)/N=C2/NC(=O)/C(=C/c3cc([N+](=O)[O-])ccc3O)S2)cc1	-4	30*	12	29	-3
CN(C)c1ccc(/C=C2/NC(=O)NC2=O)cc1	21	4	0	99*	-4
O=C(NCc1ccco1)c1cnn2c(C(F)(F)F)cc(-c3cccs3)nc12	1	13	7	3	65*
COc1cc(/C=N/N2C(=O)CSC2=S)cc(Br)c1O	-98	27	13	/	-8
Cc1nnc2n(c1=O)N=C(c1ccc(Cl)cc1)CS2	0	11	-11	99*	-4
CNC(=O)COC(=O)/C=C/c1cn(-c2ccccc2)nc1-c1ccc(C)o1	27	-40	16	-1	56*
Cc1ccc(C)c(S(=O)(=O)N/N=C/c2ccc(N(C)C)cc2)c1	-7	6	8	99*	-6
Cc1ccccc1N1CCN(C2=NC(=O)/C(=C\c3cccs3)S2)CC1	-14	4	23	-1	-6
CCn1nccc1NC(=O)c1csc([C@@H]2O[C@H](CO)[C@H](O)[C@H](O)[C@H]2O)n1	/	/	/	/	3
CC(=O)OC1CC(C)(C)N(OC(=O)c2ccc(N)cc2)C(C)(C)C1	26	0	2	98*	-1
CC(OC(=O)c1ccc2c(c1)NC(=O)CS2)C(=O)c1ccc(F)cc1 (stereo unspecified)	/	/	24	-10	-9
Oc1ccc(/C=N/NC(=S)Nc2cccnc2)cc1	10	31*	-3	99*	-12
O=S(=O)(Nc1ccc(-n2cnnn2)cc1)c1cccc(Cl)c1	/	/	2	/	2
N#CCC(=O)Nc1ccc(C(=O)OCC(=O)Nc2ccc3ccccc3c2)cc1	/	/	19	92*	3
CN/C=C1\C(=O)C(C)(C)Oc2ccc3ccc(=O)oc3c21	17	2	13	10	11
C=CCN1C(=O)/C(=C\c2ccc(C)cc2)N=C1SCC(=O)NCCC	8	-8	0	98*	-3
COc1ccccc1NC(=O)C(C)Sc1nnc2ccccn12 (stereo unspecified)	/	/	-4	3	-4
CSc1ccccc1NC(=S)NCc1ccc(Cl)cc1	11	3	0	-4	-2
COc1ccc(CSC(=N)N)cc1[N+](=O)[O-]	16	-3	6	/	8
O=C(CSc1ccc(C(F)(F)F)cc1[N+](=O)[O-])Nc1ccc2ccccc2c1	5	-8	7	99*	-1
COc1ncnc2c1ncn2CCCNCc1ccc(C)o1	/	/	-2	/	-2
O=C(CSc1nccc(=O)[nH]1)Nc1ccc2c(c1)OCCO2	-16	3	-1	98*	-3
CC(NC(=O)CN1CCN(c2cccc(Cl)c2)CC1)c1ccccc1 (stereo unspecified)	8	1	-5	10	0
SMILES	PHOSPHO1 inh	M18AAP inhibitor	PfGluPho inh	ALR H2O2 inh	H9c2 protect
CCOc1ccccc1NC(=O)c1ccc([N+](=O)[O-])cc1	48	6	/	-3	/
Cc1oc(-c2ccc(Cl)cc2)nc1CS(=O)CC(=O)NCCCN1CCCC(C)C1 (stereo unspecified)	15	-1	-22	99*	0
CCOC(=O)c1ccc(-c2c(-c3ccc4c(c3)OCO4)noc2C)cc1F	10	4	-4	-3	0
CC(=NO)c1cc(Br)c2cccc3c2c1CC3	/	/	5	/	-10
Cc1ccc(-n2c(=S)[nH]c3[nH]ncc3c2=O)cc1	1	21	20	-4	5
Cn1c(=O)n(CCc2ccccc2)c(=O)c2c1nc1n2CCCN1Cc1ccccc1	1	-5	9	10	116*
CC(C)CC(=O)c1c[nH]c(C(=O)NCc2ccc(F)cc2)c1	24	-7	7	-16	1
Cc1oc(-c2ccccc2)nc1CS(=O)CC(=O)O (stereo unspecified)	20	-6	-3	/	-18
CNc1nc(-c2ccccn2)nnc1-c1ccccc1	11	1	-11	0	52*
O=C(CSc1nnc(-c2ccccc2)n1Cc1ccco1)NCc1ccc2c(c1)OCO2	60*	-15	10	?	3
